Assay results taken from PubChem BioAssay (NCATS).
Records with an inconclusive call do not appear. Where a call stands in place of a potency, no number is given. Calls of active or inactive are those of the source. The call rests on the fitted dose curve; in most records, active means well fitted cell-killing curve with a large enough effect; inconclusive means small, poorly fitted or top-dose-only effect, or effect the other way; inactive means flat fitted curve, though single readings scatter.

test system: PA-1; test: Primary qHTS to identify gynecologic anti-cancer compounds using libraries of approved drugs and bioactive compounds (AID 1345084); details: Gynecologic cancer cell panel viability, ATPlite luminescence, 48 h; series mostly up to 57.5 µM; further: nearly all actives have a fitted effect of over 55% in size
How it was run: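 Luminescence from the ATPlite ATP-monitoring reagent indicates viable cell number; lower signal means cytotoxicity. Cells received compound 16 h after seeding and were exposed for 48 h across five concentrations.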
Potency means the concentration at half of the fitted maximal effect.

| SMILES | Potency | activity change, negative = cytotoxicity |
| --- | --- | --- |
| CC12CCC(OC3OC(CO)C(O)C(OC4OC(CO)C(O)C(O)C4O)C3O)CC1CCC1C2CCC2(C)/C(=C3/COC(=O)C3)CCC12O (centres undefined) | inactive | – |
| CC[C@@H](O)C[C@@H]1C(C)=C[C@@H]2CCCC[C@@H]2[C@@]1(C)C(=O)O | inactive | – |
| CNC(=O)c1cccc(-c2ccc3c(N4CCOC[C@@H]4C)nc(N4CCOC[C@@H]4C)nc3n2)c1 | 1.58 µM (active) | – |
| C/C=C/C=C/C(=O)N1CC[C@]23c4ccccc4N[C@H]4N(C)c5cccc6c5[C@@]42CCN([C@H]6C2OC2(C)C)[C@H]13 (some centres undefined) | inactive | – |
| CC1(C)CC[C@]2(C(=O)OC3OC(CO)C(O)C(O)C3O)CC[C@]3(C)C(=CCC4[C@@]5(C)CC[C@H](OC6OC(C(=O)O)C(O)C(OC7OC(CO)C(O)C(O)C7O)C6O)C(C)(C)C5CC[C@]43C)C2C1 (some centres undefined) | – | 4.28% [at 11.6 µM] (inactive) |
| O=C(O)CC(=O)OC[C@H]1O[C@@H](Oc2ccc3c(c2)OC[C@H]2c4cc5c(cc4O[C@@H]32)OCO5)[C@H](O)[C@@H](O)[C@@H]1O | inactive | – |
| Cc1ccc(C)c(OCCn2cc(C(=O)O)c3ccccc32)c1 | inactive | – |
| COc1ccc(C[C@H](N)C(=O)N[C@@H]2[C@H](O)[C@H](n3cnc4c(N(C)C)ncnc43)O[C@@H]2CO)cc1 | 1 µM (active) | – |
| COc1ccc(/C=C/C(=O)O[C@@H]2[C@@H](O)[C@H](C)O[C@@H](O[C@H]3[C@@H]4C=CO[C@@H](O[C@H]5O[C@@H](CO)[C@H](O)[C@@H](O)[C@@H]5O)[C@@H]4[C@@]4(CO)O[C@@H]34)[C@@H]2OC(C)=O)cc1 | inactive | – |
| CC(C)c1cc(C(=O)N2CC[C@H](NC(=O)C3CC3)C2)n[nH]1 | inactive | – |
| CC1CCC2(OC1)OC1CC3C4CC=C5CC(O)CC(O[C@@H]6OC[C@@H](O)[C@H](O)[C@H]6O)C5(C)C4CCC3(C)C1(O)C2C (some centres undefined) | inactive | – |
| COc1ccc(-c2ccc3c(N4CCOCC4)nc(N4CC(C)OC(C)C4)nc3n2)cc1CO (centres undefined) | 2.51 µM (active) | – |
| CC1=CC(=O)C(=C(C)C)CC2C1CCC2(C)O (centres undefined) | inactive | – |
| CC(C)(C)c1ccc(S(=O)(=O)NCc2ccc(C(=O)Nc3cccnc3)cc2)cc1 | 1.12 µM (active) | – |
| COc1ccc(-c2c(-c3cc(C(=O)O)ccn3)ncn2C)cc1 | inactive | – |
| O=C(O)c1cc(-c2c(-c3ccccc3)nn3ccccc23)n[nH]c1=O | inactive | – |
| CC(C)(C)NCCCNC(=O)c1cccc(Br)c1 | inactive | – |

| SMILES | Potency | activity change, negative = cytotoxicity |
| --- | --- | --- |
| c1ccc(-c2csc(N3CCOCC3)n2)cc1 | inactive | – |
| O=C1CCC(=O)N(O)CCCCCNC(=O)CCC(=O)N(O)CCOCCNC(=O)CCC(=O)N(O)CCCCCN1 | inactive | – |
| C=C1CC[C@H]2[C@@](C)(CCC(O)[C@@]2(C)CO)[C@@H]1CCC1=CCOC1=O (some centres undefined) | inactive | – |
| CC1(C)CCC[C@]2(C)[C@H]3CC(=O)O[C@]3(C)CC[C@@H]12 | inactive | – |
| O=C(O)c1cc2cccc([N+](=O)[O-])c2[nH]1 | inactive | – |
| Nc1ccccc1N | 14.1 µM (active) | – |
| CC1(C)CC[C@]2(C(=O)O[C@@H]3O[C@H](CO)[C@@H](O)[C@H](O)[C@H]3O)CC[C@]3(C)C(=CCC4[C@@]5(C)C[C@@H](O)[C@H](O)C(C)(C)C5[C@H](O)C[C@]43C)[C@@H]2[C@@H]1O (some centres undefined) | inactive | – |
| CN1CCN(Cc2ccc(-c3cnc4[nH]cc(-c5ccc6[nH]ccc6c5)c4c3)cc2)CC1 | 12.6 µM (active) | – |
| Nc1nccn2c(C3CCC(C(=O)O)CC3)nc(-c3cc4cccc(Cl)c4[nH]3)c12 (centres undefined) | 7.94 µM (active) | – |
| COc1ccc(-n2[nH]c(=O)c3[nH]c4cc(Cl)ccc4c(=O)c3c2=O)c(C)c1 | inactive | – |
| CC1(C)CCCC2(C)C(C(=O)O)=CCC12 (centres undefined) | inactive | – |
| C=C(C)C1CCC(C)C12CC(O)C1(C)OC1C2OC(=O)C(N)CCC(=O)O (centres undefined) | inactive | – |
| CC1CCC2(C(=O)O)CCC3(C)C(=CCC4C5(C)CCC(O)C(C)(CO)C5CCC43C)C2C1(C)O (centres undefined) | inactive | – |
| COc1cc([C@H]2c3cc(O)c(OC)cc3C[C@@H](CO[C@@H]3O[C@H](CO)[C@@H](O)[C@H](O)[C@H]3O)[C@@H]2CO)ccc1O | inactive | – |
| O=C(O)/C=C/c1ccc(-c2ccc(O)c(C34CC5CC(CC(C5)C3)C4)c2)cc1 | 2.24 µM (active) | – |
| COc1cc(O)cc(C)c1C(=O)OC1C(CO)OC(OC2C(O)C(O)C(O)C(O)C2O)C(O)C1O (centres undefined) | inactive | – |
| CCOCc1cc(OC)c(-c2ccc(C[C@H](NC(=O)c3c(F)cccc3F)C(=O)O)cc2)c(OC)c1 | inactive | – |
